Experimental data reported in PubChem BioAssay AID1159580 (chemical genetic matrix, 2015).
Several values for one entry are separate records, joined by “and”; a condition that tells them apart may be missing. Equal values may be shown once. About 2,000 (36%) of roughly 5,500 compounds were called active. About 18% were inconclusive and are not listed. Cut-off read from the data, not from the text of the source: active = normalized growth mostly below about 0.91 (no sharp cut-off); inconclusive = no clear call, values can overlap the other calls; inactive = mostly above about 0.92. Some of the results follow. Some compounds were tested as several samples or in several runs, with calls that do not always agree.

Test: chemical genetic growth profiling, strain panel (AID 1159580);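 note: tested at 20 µM; growth read once vehicle control cultures reached saturation at 30 °C; 1 = growth at the plate median or of vehicle wells; lower values mean less growth of the strain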
Conditions: growth OD

O=C1CCc2cc(OCCCCc3nnnn3C3CCCCC3)ccc2N1
normalized growth (S. cerevisiae deletion strains, locus YKL009W, strain mrt4, stronger effect = lower value): 1 (inactive)
normalized growth (S. cerevisiae deletion strains, locus YKL068W, stronger effect = lower value): 1 (inactive)
normalized growth (S. cerevisiae deletion strains, locus YKL085W, strain MDH1 (second series), stronger effect = lower value): 1.01 (inactive)
normalized growth (S. cerevisiae deletion strains, locus YKL085W, strain MDH1, stronger effect = lower value): 1.01 (inactive)
normalized growth (S. cerevisiae deletion strains, locus YKL160W, strain elf1, stronger effect = lower value): 0.987 (inactive)
normalized growth (S. cerevisiae deletion strains, locus YKL190W, strain CNB1, stronger effect = lower value): 1.01 (inactive)
normalized growth (S. cerevisiae deletion strains, locus YKR001C, strain vps1, stronger effect = lower value): 0.993 (inactive)
normalized growth (S. cerevisiae deletion strains, locus YKR026C, strain gcn3, stronger effect = lower value): 0.979 (inactive)
normalized growth (S. cerevisiae deletion strains, locus YKR091W, strain srl3, stronger effect = lower value): 0.99 (inactive)
normalized growth (S. cerevisiae deletion strains, locus YLL001W, strain dnm1, stronger effect = lower value): 0.984 (inactive)
normalized growth (S. cerevisiae deletion strains, locus YLL026W, stronger effect = lower value): 0.993 (inactive)
normalized growth (S. cerevisiae deletion strains, locus YLL041C, strain sdh2, stronger effect = lower value): 0.991 (inactive)
normalized growth (S. cerevisiae deletion strains, locus YLR027C, strain aat2, stronger effect = lower value): 0.978 (inactive)
normalized growth (S. cerevisiae deletion strains, locus YLR039C, strain RIC1, stronger effect = lower value): 0.972 (inactive)
normalized growth (S. cerevisiae deletion strains, locus YLR058C, strain SHM2, stronger effect = lower value): 1.01 (inactive)
normalized growth (S. cerevisiae deletion strains, locus YLR102C, strain apc9, stronger effect = lower value): 0.999 (inactive)
normalized growth (S. cerevisiae deletion strains, locus YLR113W, strain HOG1, stronger effect = lower value): 0.983 (inactive)
normalized growth (S. cerevisiae deletion strains, locus YLR221C, strain rsa3, stronger effect = lower value): 0.984 (inactive)
normalized growth (S. cerevisiae deletion strains, locus YLR258W, strain gsy2, stronger effect = lower value): 0.986 (inactive)
normalized growth (S. cerevisiae deletion strains, locus YLR262C, strain YPT6 (second series), stronger effect = lower value): 0.876 (inactive)
normalized growth (S. cerevisiae deletion strains, locus YLR262C, strain YPT6, stronger effect = lower value): 0.998 (inactive)
normalized growth (S. cerevisiae deletion strains, locus YLR268W, strain sec22, stronger effect = lower value): 0.999 (inactive)
normalized growth (S. cerevisiae deletion strains, locus YLR320W, strain mms22, stronger effect = lower value): 0.976 (inactive)
normalized growth (S. cerevisiae deletion strains, locus YLR330W, strain CHS5, stronger effect = lower value): 1.01 (inactive)
normalized growth (S. cerevisiae deletion strains, locus YLR342W, strain FKS1 (second series), stronger effect = lower value): 0.987 (inactive)
normalized growth (S. cerevisiae deletion strains, locus YLR342W, strain FKS1, stronger effect = lower value): 0.985 (inactive)
normalized growth (S. cerevisiae deletion strains, locus YLR357W, strain rsc2, stronger effect = lower value): 0.956 (inactive)
normalized growth (S. cerevisiae deletion strains, locus YLR370C, strain arc18, stronger effect = lower value): 0.99 (inactive)
normalized growth (S. cerevisiae deletion strains, locus YLR371W, strain rom2, stronger effect = lower value): 0.995 (inactive)
normalized growth (S. cerevisiae deletion strains, locus YLR384C, strain iki3, stronger effect = lower value): 0.972 (inactive)
normalized growth (S. cerevisiae deletion strains, locus YLR418C, strain cdc73, stronger effect = lower value): 1 (inactive)
normalized growth (S. cerevisiae deletion strains, locus YML016C, strain PPZ1, stronger effect = lower value): 1.01 (inactive)
normalized growth (S. cerevisiae deletion strains, locus YML032C, strain rad52, stronger effect = lower value): 1.02 (inactive)
normalized growth (S. cerevisiae deletion strains, locus YML120C, strain ndi1, stronger effect = lower value): 0.994 (inactive)
normalized growth (S. cerevisiae deletion strains, locus YML124C, strain tub3, stronger effect = lower value): 0.992 (inactive)
normalized growth (S. cerevisiae deletion strains, locus YMR058W, strain fet3, stronger effect = lower value): 1 (inactive)
normalized growth (S. cerevisiae deletion strains, locus YMR078C, strain ctf18, stronger effect = lower value): 0.998 (inactive)
normalized growth (S. cerevisiae deletion strains, locus YMR125W, strain sto1, stronger effect = lower value): 0.999 (inactive)
normalized growth (S. cerevisiae deletion strains, locus YMR129W, stronger effect = lower value): 0.985 (inactive)
normalized growth (S. cerevisiae deletion strains, locus YMR205C, strain PFK2, stronger effect = lower value): 0.989 (inactive)
normalized growth (S. cerevisiae deletion strains, locus YMR223W, strain ubp8, stronger effect = lower value): 0.991 (inactive)
normalized growth (S. cerevisiae deletion strains, locus YMR231W, strain pep5, stronger effect = lower value): 0.996 (inactive)
normalized growth (S. cerevisiae deletion strains, locus YMR263W, strain SAP30, stronger effect = lower value): 1.01 (inactive) and 0.0868 (active)
normalized growth (S. cerevisiae deletion strains, locus YMR307W, strain GAS1, stronger effect = lower value): 0.946 (inactive) and 0.993 (inactive)
normalized growth (S. cerevisiae deletion strains, locus YNL067W, strain RPL9B, stronger effect = lower value): 1.03 (inactive)
normalized growth (S. cerevisiae deletion strains, locus YNL071W, strain lat1, stronger effect = lower value): 1 (inactive)
normalized growth (S. cerevisiae deletion strains, locus YNL128W, strain TEP1, stronger effect = lower value): 1.01 (inactive)
normalized growth (S. cerevisiae deletion strains, locus YNL153C, strain GIM3, stronger effect = lower value): 1.01 (inactive)
normalized growth (S. cerevisiae deletion strains, locus YNL175C, strain NOP13, stronger effect = lower value): 1.03 (inactive)
normalized growth (S. cerevisiae deletion strains, locus YNL183C, strain NPR1, stronger effect = lower value): 0.966 (inactive)
normalized growth (S. cerevisiae deletion strains, locus YNL197C, strain WHI3, stronger effect = lower value): 1.01 (inactive)
normalized growth (S. cerevisiae deletion strains, locus YNL209W, strain ssb2, stronger effect = lower value): 0.998 (inactive)
normalized growth (S. cerevisiae deletion strains, locus YNL224C, strain SQS1, stronger effect = lower value): 1 (inactive)
normalized growth (S. cerevisiae deletion strains, locus YNL233W, strain BNI4, stronger effect = lower value): 1.01 (inactive)
normalized growth (S. cerevisiae deletion strains, locus YNL248C, strain rpa49, stronger effect = lower value): 0.999 (inactive)
normalized growth (S. cerevisiae deletion strains, locus YNL250W, strain rad50, stronger effect = lower value): 0.992 (inactive)
normalized growth (S. cerevisiae deletion strains, locus YNL271C, strain bni1, stronger effect = lower value): 1 (inactive)
normalized growth (S. cerevisiae deletion strains, locus YNL298W, strain CLA4, stronger effect = lower value): 1 (inactive)
normalized growth (S. cerevisiae deletion strains, locus YNL307C, strain MCK1, stronger effect = lower value): 0.982 (inactive)
normalized growth (S. cerevisiae deletion strains, locus YNL322C, strain KRE1 (second series), stronger effect = lower value): 0.988 (inactive)
normalized growth (S. cerevisiae deletion strains, locus YNL322C, strain KRE1, stronger effect = lower value): 1.01 (inactive)
normalized growth (S. cerevisiae deletion strains, locus YNR049C, strain mso1, stronger effect = lower value): 0.998 (inactive)
normalized growth (S. cerevisiae deletion strains, locus YNR052C, strain pop2, stronger effect = lower value): 1 (inactive)
normalized growth (S. cerevisiae deletion strains, locus YOL006C, strain TOP1, stronger effect = lower value): 1.01 (inactive)
normalized growth (S. cerevisiae deletion strains, locus YOL012C, strain htz1): 1.15 (inactive)
normalized growth (S. cerevisiae deletion strains, locus YOL147C, strain pex11, stronger effect = lower value): 0.991 (inactive)
normalized growth (S. cerevisiae deletion strains, locus YOR001W, strain rrp6, stronger effect = lower value): 0.992 (inactive)
normalized growth (S. cerevisiae deletion strains, locus YOR061W, strain CKA2, stronger effect = lower value): 1 (inactive)
normalized growth (S. cerevisiae deletion strains, locus YOR069W, strain VPS5, stronger effect = lower value): 1 (inactive)
normalized growth (S. cerevisiae deletion strains, locus YOR070C, strain gyp1, stronger effect = lower value): 0.995 (inactive)
normalized growth (S. cerevisiae deletion strains, locus YOR080W, strain dia2, stronger effect = lower value): 0.984 (inactive)
normalized growth (S. cerevisiae deletion strains, locus YOR083W, strain WHI5 (second series), stronger effect = lower value): 0.993 (inactive)
normalized growth (S. cerevisiae deletion strains, locus YOR083W, strain WHI5, stronger effect = lower value): 0.987 (inactive)
normalized growth (S. cerevisiae deletion strains, locus YOR106W, strain vam3, stronger effect = lower value): 0.977 (inactive)
normalized growth (S. cerevisiae deletion strains, locus YOR136W, strain idh2, stronger effect = lower value): 0.983 (inactive)
normalized growth (S. cerevisiae deletion strains, locus YOR144C, strain elg1, stronger effect = lower value): 0.995 (inactive)
normalized growth (S. cerevisiae deletion strains, locus YOR184W, strain ser1, stronger effect = lower value): 1.02 (inactive)
normalized growth (S. cerevisiae deletion strains, locus YOR231W, strain MKK1, stronger effect = lower value): 0.974 (inactive)
normalized growth (S. cerevisiae deletion strains, locus YOR265W, strain rbl2, stronger effect = lower value): 0.987 (inactive)
normalized growth (S. cerevisiae deletion strains, locus YOR270C, strain vph1, stronger effect = lower value): 0.991 (inactive)
normalized growth (S. cerevisiae deletion strains, locus YOR290C, strain snf2, stronger effect = lower value): 1 (inactive)
normalized growth (S. cerevisiae deletion strains, locus YOR316C, strain cot1, stronger effect = lower value): 1 (inactive)
normalized growth (S. cerevisiae deletion strains, locus YPL051W, strain arl3, stronger effect = lower value): 0.983 (inactive)
normalized growth (S. cerevisiae deletion strains, locus YPL055C, strain LGE1, stronger effect = lower value): 1.06 (inactive)
normalized growth (S. cerevisiae deletion strains, locus YPL078C, strain atp4, stronger effect = lower value): 0.977 (inactive)
normalized growth (S. cerevisiae deletion strains, locus YPL106C, strain sse1, stronger effect = lower value): 1.01 (inactive)
normalized growth (S. cerevisiae deletion strains, locus YPL240C, strain hsp82, stronger effect = lower value): 0.982 (inactive)
normalized growth (S. cerevisiae deletion strains, locus YPL241C, strain CIN2, stronger effect = lower value): 1 (inactive)
normalized growth (S. cerevisiae deletion strains, locus YPL256C, strain CLN2, stronger effect = lower value): 0.985 (inactive)
normalized growth (S. cerevisiae deletion strains, locus YPR119W, strain clb2, stronger effect = lower value): 0.998 (inactive)
normalized growth (S. cerevisiae deletion strains, locus YPR141C, strain kar3, stronger effect = lower value): 1 (inactive)
normalized growth (S. cerevisiae deletion strains, locus YPR163C, strain tif3, stronger effect = lower value): 0.978 (inactive)
normalized growth (S. cerevisiae deletion strains, locus YPR167C, strain met16, stronger effect = lower value): 0.996 (inactive)
normalized growth (S. cerevisiae deletion strains, strain wtn01, stronger effect = lower value): 1.01 (inactive)
normalized growth (S. cerevisiae strains, strain wild type, stronger effect = lower value): 1.01 (inactive)
